Pf Dd2 growth: qHTS Primary assay for Inhibitors of Plasmodium falciparum Dd2 growth in vitro | P. falciparum Dd2 growth, SYBR Green, 72 h | Potency, µM (highest dose often 28.9 µM), usual class: inhibitors | 120,000 compounds, 4.3% hits; active = well fitted inhibition curve with a large enough effect; also: nearly all actives have a fitted effect of over 65% in size
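Infected erythrocytes (Dd2, 0.3% parasitemia, 2.5% hematocrit final) are added to compound in RPMI-1640/Albumax II medium, grown 72 h at 37C in low oxygen, then lysed with saponin/Triton-X containing SYBR Green and read by fluorescence.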
Each line names hits and unclear results; the compound was inactive in the other large screens; ! = not confirmed by another sample. The full list was thinned out, with hits kept by preference.

CCOC(=O)C(=O)Nc1c(C(=O)Nc2cccc(F)c2)oc2ccccc12	none
CCOc1ccc(-c2cc3c(=O)n(CCNC(=O)c4ccc(OC)cc4)ccn3n2)cc1	none
O=C(NCCc1ccc(Cl)cc1)C1CN(c2cccc(Cl)c2)C(=O)N1 (stereo not drawn)	none
CCOc1ccc(C(=O)NCCn2ccn3nc(-c4ccc(OC)cc4)cc3c2=O)cc1	none
COCCNC(=O)[C@H]1C[C@H](Oc2cccnc2)CN1C(=O)Nc1cccc(C)c1	none
O=C(NC1CCCCC1)c1cc2n(n1)CC(c1ccc3c(c1)OCO3)OC2 (stereo not drawn)	none
COc1ccc(-c2cc(C(F)(F)F)nc(SCCC(=O)Nc3c(C)cccc3C)n2)cc1	none
COC(=O)c1ccc2c(c1)N(CC(=O)Nc1ccc(OC)c(Cl)c1)C(=O)c1ccccc1S2	none
CN(C)c1cccc(-c2cnc(Nc3ccc4c(c3)OCCO4)c3c2CCO3)c1	none
COc1cc(Cl)ccc1OCc1nc2c(n1Cc1ccccc1)C(=O)N(Cc1ccccc1C#N)CCN2	none
COc1ccc(C(=O)N2CCOCC3(CN(Cc4cc(F)cc(F)c4)C3)C2)c(OC)n1	none
COc1cccc(CNC(=O)N2CCCC(Cn3cnc4cccnc43)C2)c1 (stereo not drawn)	none
CCOc1ccccc1NC(=O)CC1CCCN(c2cnn(CC)c(=O)c2)C1 (stereo not drawn)	none
Cc1ccc(-c2cc(-c3coc4ccccc4c3=O)c3c(n2)-c2ccccc2OC3)cc1	none
CCc1cccc(C)c1NC(=O)Cn1c(N(C)Cc2ccccc2)nc(C)cc1=O	Pf Dd2 growth 11.2µM
COc1cccc(Cn2cc(C(=O)c3ccc(Cl)cc3)c(=O)c3ccccc32)c1	Pf Dd2 growth 14µM
Cc1nc(C2CC(O)C2)cc(N2CCN(c3nc4ccccc4s3)CC2)n1 (stereo not drawn)	none
COc1ccc2c(c1)C1(CCN(S(=O)(=O)c3cccc(F)c3)C1)C(=O)N2C (stereo not drawn)	none
CCN(CC)S(=O)(=O)NC1CCCN(CCCc2ccccc2)C1 (stereo not drawn)	none
O=C(NCCCn1ccnc1)c1nc(-c2ccccc2)cc2[nH]ccc12	Pf Dd2 growth 11µM
CCCNC(=O)c1ccc2c(c1)nc1n2CCCCC1	none
O=C(NCc1nnc2n1C(C(=O)O)CC2)c1ccc(F)cc1 (stereo not drawn)	none
O=C1N(Cc2ccc(F)cc2)CCCC12CCN(CC1CCCC1)C2 (stereo not drawn)	Pf Dd2 growth 4µM
CN1CCN(Cc2nc(C3(O)CCN(C(=O)CC(C)(C)C)CC3)cs2)CC1	none
COC(=O)CNC(=O)C1CCc2nnc(-c3ccc(Cl)nc3)n21 (stereo not drawn)	none
O=C1NC2(CCCN(Cc3ccc(C(F)(F)F)cc3)C2)COc2ccccc21 (stereo not drawn)	Pf Dd2 growth 11µM!
COc1ccc(C(=O)Nc2nc3n(n2)C(c2ccc(Cl)cc2)C=C(c2ccccc2)N3)cc1OC (stereo not drawn)	Pf Dd2 growth 7.9µM
O[C@@H]1C[C@@H](c2nc(-c3ccc4c(c3)OCO4)no2)N(Cc2ccncc2)C1	none
COc1ccc(-c2cc(C[C@@H]3CC[C@H](O)[C@@H](CNC(=O)Nc4ccccc4OC)O3)no2)cc1	none
COc1ccccc1-c1nc2c(c(SCC(=O)Nc3c(C)cc(C)cc3C)n1)Cc1c(CO)cnc(C)c1O2	none
CCCN1CCC(N2CCC(C(=O)Nc3cccc(-c4cccc(F)c4)c3)CC2)CC1	Pf Dd2 growth 2.2µM
COc1cc(Cl)c(C)cc1NC(=O)c1ccc2c(Cl)c3c(nc2c1)CCC3	none
Cn1cc([C@@H](NC(=O)CCc2ccc(=O)[nH]n2)C2CC(O)C2)cn1 (stereo partly drawn)	none
CN(C)c1cccc(-c2cnc(Nc3cccnc3)c3c2CCO3)c1	Pf Dd2 growth 13µM
COc1ccc(C(=O)c2cn(Cc3cccc(C)c3)c3cc4c(cc3c2=O)OCO4)cc1	none
CCOC(=O)c1ccc(NC(=O)CSc2nc(-c3ccc(F)cc3)cc(C(F)(F)F)c2C#N)cc1	none
COc1cc2c(cc1CN1CCCC(CO)(CC=C(C)C)C1)OCCO2 (stereo not drawn)	Pf Dd2 growth 7.94µM
CC(=O)c1[nH]c(C)c(C(=O)N2CCN3C(=O)CNC(=O)C3C2)c1C (stereo not drawn)	none
COc1ccc(C(=O)NCCc2noc(-c3ccncc3)n2)cn1	Pf Dd2 growth 2.5µM
O=S(=O)(c1ccccc1)c1nc(-c2cccs2)oc1SCc1ccc(F)cc1	none
CCN(CC)C(=O)C[C@@H]1c2nc(NC(=O)c3ccc(F)cc3)sc2C[C@@H]2[C@](C)(CO)[C@H](O)CC[C@]21C	none
CC(C)C12CN3CC(C(C)C)(CN(C1)C3c1ccc(Cl)cc1)C2=O (stereo not drawn)	none
CCOc1ccc(CNC(=O)c2cnc3sc(N4CCOCC4)nn3c2=O)cc1OC	none
Cc1noc(C)c1CCCNC(=O)c1cccc(CCC(C)(C)O)c1	none
Cc1ccc(CN2C[C@@H](NC(=O)c3cccnc3)C[C@H]2CO)o1	none
O=C1Nc2ccccc2C12CN([S+](=O)([O-])c1ccccc1)C2	none
COC(=O)c1ccc2nc(C[C@@H]3C[C@@H](C(C)C)[C@H](CNC(=O)C4CCCCC4)C=C3C)[nH]c2c1	Pf Dd2 growth 11µM
CCCC(=O)N1CC(=O)Nc2ccc(Cl)cc2C1c1ccccc1 (stereo not drawn)	none
O=C(c1cc(-c2ccc(Br)cc2)n[nH]1)N1CCN(S(=O)(=O)c2ccc(Br)cc2)CC1	Pf Dd2 growth 8.91µM
COc1ccc(-c2nc3ccccc3n2Cc2ccc(Cl)cc2)cc1	none
C[C@@H]1CN(C(=O)CCN(C)S(C)(=O)=O)C[C@@]1(O)C1CC1	none
O=C(C1CCc2nnc(-c3ccc(Cl)cc3Cl)n21)N1CCN(c2ncccn2)CC1 (stereo not drawn)	none
O=c1c2oc3ccccc3c2n(Cc2ccccc2F)c(=O)n1Cc1ccc2c(c1)OCO2	none
COCCNc1ccc(-c2noc([C@@H]3CCCN3C3CCC3)n2)cn1	none
Cn1nccc1CN1CCC2(CC1)CC(=O)Nc1ccccc1O2	none
CCOc1ccc(C(=O)c2cn(CC(=O)Nc3cc(OC)ccc3OC)c3cc(OC)c(OC)cc3c2=O)cc1	none
COc1ccc(OC)c(NC(=O)c2nnn3c2COC(c2ccc(Cl)cc2)C3)c1 (stereo not drawn)	none
O=C(Nc1ccc(F)cc1)c1ccc(-n2cnnc2)cc1	none
c1cc2nc(C3CCCN3)[nH]c2cn1 (stereo not drawn)	none
COc1cc(OC)cc(C(=O)Nc2ccc(Cl)cc2C(=O)c2ccccc2Cl)c1	none
COc1ccc(CCC(=O)N2CCC3(CC2)N(C)C(=O)CS3=O)cc1 (stereo not drawn)	none
O=C(NCc1nnc2n1C(C(=O)N1CCN(c3ncccn3)CC1)CC2)c1ccccc1 (stereo not drawn)	none
CC(=O)N(C)Cc1cccc(C(F)(F)F)c1	none
COc1ccc(-c2nc(C)nc3c2CN(C(=O)c2ccc(C)cc2)CC3)cc1	none
CCCCNC(=O)CC(c1ccc(OC)cc1OC)c1c[nH]c2c(CC)cccc12 (stereo not drawn)	none
CCC(C)OC(=O)/C(C#N)=C\c1ccc(-c2ccccc2Cl)o1 (stereo not drawn)	none
Cc1c(Cl)cccc1NC(=O)CSc1nc(=O)[nH]c2c1CCCC2	none
Cc1ccc(N2C(=O)c3n[nH]c(C)c3C2c2ccccc2Cl)cc1 (stereo not drawn)	none
COc1cc(NC(=O)c2ccc(-n3cnc4cccnc43)cc2)cc(OC)c1	none
CC1CCCCN1C(=O)CN1CCSc2ccccc21 (stereo not drawn)	none
CCC(c1cccs1)N1C(=O)[C@H]2CN(S(=O)(=O)c3ccc(F)c(F)c3)C[C@H]2C1=O (stereo partly drawn)	none
COc1cccc(C(=O)Nc2ccc3ncnc(N4CCCCC4)c3c2)c1	none
O=C(Nc1cccc(Cl)c1Cl)c1cc(S(=O)(=O)NCCc2ccccc2)ccc1F	none

Screens (PubChem BioAssay)
